Experimental data: PubChem BioAssay (EPA / NIEHS)
Records with an inconclusive call do not appear. The source made the active and inactive calls. The calls were made as follows: active = hit-call score of the fitted dose curve at least 0.9, where 1 is the maximum; inconclusive = response in the unintended direction; inactive = score below 0.9.

Assays:
[1] = molecular target: T1, Estrogen receptor (Homo sapiens) + Estrogen receptor beta (Homo sapiens) (UniProt P03372+Q92731); experiment: OT_ER_ERaERb_0480: Odyssey Thera (OT) 8-hour HEK293T Protein-Complementation Assay for Estrogen Receptor-alpha/-beta Heterodimer (AID 2283352)
T1 sequence (P03372 whole entry, looked up, the tested form may be a part): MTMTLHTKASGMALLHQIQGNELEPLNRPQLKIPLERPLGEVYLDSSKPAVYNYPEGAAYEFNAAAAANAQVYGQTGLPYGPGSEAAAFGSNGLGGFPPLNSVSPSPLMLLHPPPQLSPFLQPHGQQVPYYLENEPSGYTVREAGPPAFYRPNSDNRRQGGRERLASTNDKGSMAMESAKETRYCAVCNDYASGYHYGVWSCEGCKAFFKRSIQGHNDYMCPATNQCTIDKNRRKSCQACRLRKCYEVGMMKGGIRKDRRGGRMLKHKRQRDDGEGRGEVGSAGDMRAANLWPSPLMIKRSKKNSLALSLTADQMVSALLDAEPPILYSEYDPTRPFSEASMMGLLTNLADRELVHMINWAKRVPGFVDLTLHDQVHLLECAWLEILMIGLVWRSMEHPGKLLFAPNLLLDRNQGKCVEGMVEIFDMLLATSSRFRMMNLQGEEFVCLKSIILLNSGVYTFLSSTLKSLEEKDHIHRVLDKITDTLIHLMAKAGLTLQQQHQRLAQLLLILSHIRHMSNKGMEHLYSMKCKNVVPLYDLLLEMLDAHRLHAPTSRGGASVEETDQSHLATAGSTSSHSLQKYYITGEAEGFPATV
T1 sequence (Q92731 whole entry, looked up, the tested form may be a part): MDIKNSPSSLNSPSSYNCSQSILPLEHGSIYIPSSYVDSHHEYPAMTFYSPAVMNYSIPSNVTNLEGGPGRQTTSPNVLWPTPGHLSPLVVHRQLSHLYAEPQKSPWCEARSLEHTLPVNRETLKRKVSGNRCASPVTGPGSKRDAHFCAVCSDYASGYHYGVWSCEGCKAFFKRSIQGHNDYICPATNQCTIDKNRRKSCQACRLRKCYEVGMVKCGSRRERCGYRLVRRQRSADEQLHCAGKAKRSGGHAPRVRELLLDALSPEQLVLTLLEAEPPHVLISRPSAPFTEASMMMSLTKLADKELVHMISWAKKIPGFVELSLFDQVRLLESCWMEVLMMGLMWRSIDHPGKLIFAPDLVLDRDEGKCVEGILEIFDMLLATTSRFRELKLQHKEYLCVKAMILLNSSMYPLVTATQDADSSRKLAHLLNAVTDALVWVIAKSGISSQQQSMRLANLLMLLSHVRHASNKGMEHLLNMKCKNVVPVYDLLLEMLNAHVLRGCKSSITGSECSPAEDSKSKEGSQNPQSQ
In short: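 Human HEK293T cells were treated for 8 hours and receptor heterodimerisation was detected through reconstitution of a fluorescent reporter split between ER-alpha and ER-beta ligand-binding domains. Activity was analysed as gain of signal against DMSO.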

[2] = molecular target: Androgen Receptor/SRC-1 Co-activator, AR (gene 367) (UniProt P10275); experiment: OT_AR_ARSRC1_0480: Odyssey Thera (OT) 8-hour HEK293T Protein-Complementation Assay for Androgen Receptor/SRC-1 Co-activator (AID 2283354);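 also: hits raise the complementation signal above DMSO so AC50 marks enhancers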
Chain of Androgen Receptor/SRC-1 Co-activator, AR (gene 367) (P10275 whole entry, looked up, the tested form may be a part): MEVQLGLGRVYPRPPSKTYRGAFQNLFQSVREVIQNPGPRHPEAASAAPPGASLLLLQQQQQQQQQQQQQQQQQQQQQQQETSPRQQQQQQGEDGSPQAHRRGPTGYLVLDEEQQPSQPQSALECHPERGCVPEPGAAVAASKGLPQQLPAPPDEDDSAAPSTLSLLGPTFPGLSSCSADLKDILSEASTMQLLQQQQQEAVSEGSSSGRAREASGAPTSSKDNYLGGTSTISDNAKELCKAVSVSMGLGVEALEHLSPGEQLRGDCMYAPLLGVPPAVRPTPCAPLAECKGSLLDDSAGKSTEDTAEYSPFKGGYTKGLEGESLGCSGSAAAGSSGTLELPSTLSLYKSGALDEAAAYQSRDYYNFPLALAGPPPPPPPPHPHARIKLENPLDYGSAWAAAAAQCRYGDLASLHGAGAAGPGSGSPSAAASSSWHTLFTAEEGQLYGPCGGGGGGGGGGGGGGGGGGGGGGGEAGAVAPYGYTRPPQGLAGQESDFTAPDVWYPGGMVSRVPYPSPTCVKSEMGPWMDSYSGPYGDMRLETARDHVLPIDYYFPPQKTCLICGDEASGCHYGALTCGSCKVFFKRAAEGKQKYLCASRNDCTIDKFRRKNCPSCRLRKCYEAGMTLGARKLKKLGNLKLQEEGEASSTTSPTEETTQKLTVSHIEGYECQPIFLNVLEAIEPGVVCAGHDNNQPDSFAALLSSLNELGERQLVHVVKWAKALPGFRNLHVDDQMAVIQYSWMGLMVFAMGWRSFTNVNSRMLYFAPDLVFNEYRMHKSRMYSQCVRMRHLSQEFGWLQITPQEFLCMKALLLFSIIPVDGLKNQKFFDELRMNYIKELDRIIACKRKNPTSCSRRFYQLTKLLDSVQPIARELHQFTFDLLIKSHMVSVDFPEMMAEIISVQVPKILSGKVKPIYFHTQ
In short: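 HEK293T cells stably expressing AR and SRC-1 fused to Venus YFP fragments, imaged 8 h after dosing. Complementation fluorescence scored as nuclear/cytoplasmic ratio at 488 nm in at least 400 cells per image; gain fitted versus DMSO.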

[3] = molecular target: T1, Estrogen receptor (Homo sapiens) + Estrogen receptor beta (Homo sapiens); experiment: OT_ER_ERaERb_1440: Odyssey Thera (OT) 24-hour HEK293T Protein-Complementation Assay for Estrogen Receptor-alpha/-beta Homodimer (AID 2283356);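 also: heteromer of ER alpha and ER beta binding domains; hits raise reporter fluorescence and both agonists and antagonists give an increase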
In short: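 24 h exposure; HEK293T PCA cells with ERα/ERβ LBD fragments; signal rise in nuclear or whole-cell fluorescence over vehicle.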

[4] = molecular target: Estrogen receptor beta (Homo sapiens) (UniProt Q92731); experiment: OT_ER_ERbERb_0480: Odyssey Thera (OT) 8-hour HEK293T Protein-Complementation Assay for Estrogen Receptor-beta/-beta Homodimer (AID 2283357);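 also: active means signal gain over DMSO baseline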
Chain of Estrogen receptor beta (Homo sapiens) (Q92731 whole entry, looked up, the tested form may be a part): as the sequence (Q92731 whole entry, looked up, the tested form may be a part) above
In short: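 Fluorescence intensity, nuclear for agonists and nuclear plus cytoplasmic for antagonists, was quantified by laser scanning cytometry versus vehicle after 8 h treatment. The cells were HEK293T stably carrying ER beta LBD fragment-complementation partners.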

[5] = molecular target: Retinoic acid receptor alpha (Homo sapiens) (UniProt P10276); experiment: NVS_NR_hRAR_Antagonist: NovaScreen (NVS) Nuclear Receptor Binding Assay for human Retinoic Acid Alpha Receptor Antagonism (RAR) (AID 2283358)
Chain of Retinoic acid receptor alpha (Homo sapiens) (P10276 whole entry, looked up): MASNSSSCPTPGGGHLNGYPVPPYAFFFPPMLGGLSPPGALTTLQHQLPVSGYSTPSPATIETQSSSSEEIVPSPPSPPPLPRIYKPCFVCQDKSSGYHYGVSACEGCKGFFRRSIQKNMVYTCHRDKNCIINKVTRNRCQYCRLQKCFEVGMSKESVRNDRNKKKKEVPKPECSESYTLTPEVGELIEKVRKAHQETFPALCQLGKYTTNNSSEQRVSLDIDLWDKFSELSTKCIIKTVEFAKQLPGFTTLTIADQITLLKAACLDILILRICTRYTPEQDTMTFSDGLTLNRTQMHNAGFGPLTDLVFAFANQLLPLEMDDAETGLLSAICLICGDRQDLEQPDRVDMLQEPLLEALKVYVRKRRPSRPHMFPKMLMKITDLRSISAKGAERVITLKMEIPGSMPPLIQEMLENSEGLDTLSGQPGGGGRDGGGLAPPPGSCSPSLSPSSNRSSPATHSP
In short: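 Cell-free TR-FRET binding assay with extracted human RARalpha in antagonist mode, read 2 h after dosing. Loss of signal was fitted relative to DMSO; the primary screen used 25 uM in duplicate, with concentration series on follow-up.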

[6] = test system: guinea pig Dopamine Transporter (DAT), gene 100714898; experiment: NVS_TR_gDAT: NovaScreen (NVS) Transporter Assay for guinea pig Dopamine Transporter (DAT) (AID 2283369);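 also: active compounds lower bound radioligand signal relative to DMSO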
In short: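 Primary pass: duplicate wells at 25 uM, threshold e.g. 30% inhibition. Follow-up: singleton concentration-response, highest 50 uM. Radioligand binding on guinea pig striatal membranes, 2 h, filtration scintillation detection.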

[7] = molecular target: Peroxisome proliferator-activated receptor gamma (Homo sapiens) (UniProt P37231); experiment: NVS_NR_hPPARg: NovaScreen (NVS) Nuclear Receptor Binding Assay for human Peroxisome Proliferator-activated Receptor gamma (PPARg) (AID 2283370)
In short: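 Extracted receptor protein, cell-free; compound incubated 2 h then fluorescence polarization read. Baseline: DMSO. Actives from 25 uM duplicate screen re-run across concentrations.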

[8] = molecular target: human Serotonin Transporter (SERT), SLC6A4 (gene 6532) (UniProt P31645); experiment: NVS_TR_hSERT: NovaScreen (NVS) Transporter Assay for human Serotonin Transporter (SERT) (AID 2283372)
In short: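 Radioligand binding to native SERT in human platelet membranes, read by filter-based scintillation counting 1 h after dosing. Primary screen in duplicate at 25 uM; actives followed up in concentration series; loss of signal versus DMSO baseline.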

[9] = molecular target: human Dopamine Transporter (DAT), SLC6A3 (gene 6531) (UniProt Q01959); experiment: NVS_TR_hDAT: NovaScreen (NVS) Transporter Assay for human Dopamine Transporter (DAT) (AID 2283374);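 also: activity means loss of bound radioligand signal relative to DMSO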
In short: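 Cell-free radioligand displacement binding at human DAT, 1 h after dosing, with filtration and scintillation counting. Primary screen in duplicate at 25 uM, actives then in concentration series. Loss of bound signal versus DMSO scored.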

[10] = molecular target: rat Serotonin Transporter (SERT), Slc6a4 (gene 25553) (UniProt P31652); experiment: NVS_TR_rSERT: NovaScreen (NVS) Transporter Assay for rat Serotonin Transporter (SERT) (AID 2283375)
In short: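 Using rat forebrain membrane SERT, test chemicals compete with a radioligand for 1 hour, and bound counts are taken by filter-based scintillation. Screening starts at 25 uM in duplicate, followed by concentration series for actives.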

[11] = molecular target: PGR (gene 5241) (UniProt P06401); experiment: NVS_NR_hPR: NovaScreen (NVS) Nuclear Receptor Binding Assay for human Progestron Receptor (PR) (AID 2283360);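 also: active means loss of bound radioligand signal versus DMSO baseline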
Chain of PGR (gene 5241) (P06401 whole entry, looked up): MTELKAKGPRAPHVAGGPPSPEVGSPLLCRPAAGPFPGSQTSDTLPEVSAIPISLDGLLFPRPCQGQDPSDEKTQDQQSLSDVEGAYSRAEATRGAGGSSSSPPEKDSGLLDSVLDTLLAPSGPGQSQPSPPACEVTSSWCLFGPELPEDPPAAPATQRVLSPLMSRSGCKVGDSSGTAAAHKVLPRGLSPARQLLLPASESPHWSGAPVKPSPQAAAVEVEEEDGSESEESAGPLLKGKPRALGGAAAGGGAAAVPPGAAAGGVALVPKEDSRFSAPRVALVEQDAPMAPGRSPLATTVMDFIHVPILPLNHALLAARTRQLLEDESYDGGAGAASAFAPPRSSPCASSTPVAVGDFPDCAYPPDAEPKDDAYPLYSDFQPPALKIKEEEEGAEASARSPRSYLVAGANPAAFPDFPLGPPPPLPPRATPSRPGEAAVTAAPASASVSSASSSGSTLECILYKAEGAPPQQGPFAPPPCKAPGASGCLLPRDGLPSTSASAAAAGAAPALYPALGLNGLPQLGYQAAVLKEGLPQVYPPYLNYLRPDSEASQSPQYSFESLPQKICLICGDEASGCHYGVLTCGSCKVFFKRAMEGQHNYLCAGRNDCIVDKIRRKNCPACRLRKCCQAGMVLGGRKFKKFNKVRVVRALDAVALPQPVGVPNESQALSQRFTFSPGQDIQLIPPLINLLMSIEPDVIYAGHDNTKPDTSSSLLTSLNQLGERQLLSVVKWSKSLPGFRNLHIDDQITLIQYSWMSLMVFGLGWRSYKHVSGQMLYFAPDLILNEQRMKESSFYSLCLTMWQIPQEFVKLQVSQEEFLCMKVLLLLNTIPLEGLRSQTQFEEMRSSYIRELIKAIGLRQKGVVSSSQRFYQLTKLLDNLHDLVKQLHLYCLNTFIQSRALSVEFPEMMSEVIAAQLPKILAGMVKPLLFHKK
In short: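 T47D-derived receptor preparation, cell-free, with tritiated or iodinated radioligand displacement measured by scintillation 18 h post-dosing. Single 25 uM duplicate screen, then concentration series; signal loss relative to DMSO.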

[12] = molecular target: human Thyroid Receptor Alpha (TRa), THRA (gene 7067) (UniProt P10827); experiment: NVS_NR_hTRa_Antagonist: NovaScreen (NVS) Nuclear Receptor Binding Assay for human Thyroid Receptor Alpha Antagonism (TRa) (AID 2283362);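 also: activity is loss of signal relative to DMSO baseline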
Chain of human Thyroid Receptor Alpha (TRa), THRA (gene 7067) (P10827 whole entry, looked up): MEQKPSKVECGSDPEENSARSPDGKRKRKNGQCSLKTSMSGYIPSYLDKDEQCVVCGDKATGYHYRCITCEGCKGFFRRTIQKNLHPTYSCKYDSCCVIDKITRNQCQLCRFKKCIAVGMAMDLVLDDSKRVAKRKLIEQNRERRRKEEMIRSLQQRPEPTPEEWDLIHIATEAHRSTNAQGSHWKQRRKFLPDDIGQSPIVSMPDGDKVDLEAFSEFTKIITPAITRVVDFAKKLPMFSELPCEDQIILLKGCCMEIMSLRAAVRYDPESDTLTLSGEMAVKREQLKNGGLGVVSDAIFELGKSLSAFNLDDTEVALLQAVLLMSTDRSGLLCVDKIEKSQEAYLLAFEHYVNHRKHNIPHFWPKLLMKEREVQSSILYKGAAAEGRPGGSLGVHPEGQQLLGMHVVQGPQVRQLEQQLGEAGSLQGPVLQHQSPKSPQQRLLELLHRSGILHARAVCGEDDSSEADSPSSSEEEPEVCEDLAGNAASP
In short: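 In this biochemical format, receptor protein is dosed with chemical and read after 1 hour via AlphaLISA. Decreases from the DMSO baseline indicate antagonist activity; screening used 25 uM in duplicate before concentration-response confirmation.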

[13] = molecular target: rat Androgen Receptor (AR), Ar (gene 24208) (UniProt P15207); experiment: NVS_NR_rAR: NovaScreen (NVS) Nuclear Receptor Binding Assay for rat Androgen Receptor (AR) (AID 2283366)
Chain of rat Androgen Receptor (AR), Ar (gene 24208) (P15207 whole entry, looked up): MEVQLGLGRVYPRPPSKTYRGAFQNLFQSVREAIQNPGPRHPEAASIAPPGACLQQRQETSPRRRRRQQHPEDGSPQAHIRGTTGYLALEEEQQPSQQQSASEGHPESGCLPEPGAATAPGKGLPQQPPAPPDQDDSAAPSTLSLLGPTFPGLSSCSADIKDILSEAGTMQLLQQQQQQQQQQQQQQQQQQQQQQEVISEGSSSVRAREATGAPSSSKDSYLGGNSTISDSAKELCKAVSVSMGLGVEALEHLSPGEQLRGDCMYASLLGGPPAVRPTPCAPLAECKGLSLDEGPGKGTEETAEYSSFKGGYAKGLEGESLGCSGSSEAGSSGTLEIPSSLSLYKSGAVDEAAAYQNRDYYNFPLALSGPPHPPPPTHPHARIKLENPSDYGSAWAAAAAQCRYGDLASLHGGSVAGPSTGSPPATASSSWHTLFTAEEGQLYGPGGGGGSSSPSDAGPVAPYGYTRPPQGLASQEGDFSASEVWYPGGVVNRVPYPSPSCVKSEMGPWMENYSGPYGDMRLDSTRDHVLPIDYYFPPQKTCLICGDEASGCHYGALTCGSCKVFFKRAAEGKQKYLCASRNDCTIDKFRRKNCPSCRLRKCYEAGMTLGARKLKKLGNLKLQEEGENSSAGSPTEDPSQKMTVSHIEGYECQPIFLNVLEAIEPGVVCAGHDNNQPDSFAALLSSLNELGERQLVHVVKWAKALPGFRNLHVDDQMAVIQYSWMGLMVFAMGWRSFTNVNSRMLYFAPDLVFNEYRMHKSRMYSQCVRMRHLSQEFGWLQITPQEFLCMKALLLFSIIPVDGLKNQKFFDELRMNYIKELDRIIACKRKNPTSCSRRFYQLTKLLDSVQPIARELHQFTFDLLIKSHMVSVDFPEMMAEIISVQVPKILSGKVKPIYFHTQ
In short: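 Cell-free radioligand binding on extracts of prostate from testosterone-pretreated rats, read by filter-based scintillation counting 18 h after dosing. Loss of bound signal fitted positively versus DMSO; primary screen in duplicate at 25 uM, actives followed up in concentration series.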

[14] = molecular target: Nuclear receptor subfamily 1 group I member 2 (Homo sapiens) (UniProt O75469); experiment: NVS_NR_hPXR: NovaScreen (NVS) Nuclear Receptor Binding Assay for human Pregnane X Receptor (PXR) (AID 2283365);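 also: a drop in FRET signal versus DMSO baseline means the compound binds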
In short: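 Read-out: TR-FRET, human PXR, 2 h post-dosing, cell-free. Loss of signal vs DMSO taken as binding activity; 25 uM primary, concentration series secondary.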

[15] = molecular target: rat Mineralocorticoid Receptor (MR), Nr3c2 (gene 25672) (UniProt P22199); experiment: NVS_NR_rMR: NovaScreen (NVS) Nuclear Receptor Binding Assay for rat Mineralocorticoid Receptor (MR) (AID 2283355)
In short: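 Cell-free radioligand binding to mineralocorticoid receptor from adrenalectomized rat brain supernatant, scintillation counting after 24 h. Primary screen in duplicate at 25 uM; actives retested in concentration series. Loss of specific binding versus DMSO.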

[16] = test system: rat Norepinephrine Transporter (NET), gene 83511; experiment: NVS_TR_rNET: NovaScreen (NVS) Transporter Assay for rat Norepinephrine Transporter (NET) (AID 2283373)
In short: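 Rat forebrain membranes; radioligand binding measured by filter-based scintillation counting 1 hour after dosing. Loss of specific binding versus DMSO baseline scored; primary screen in duplicate at 25 uM, actives followed up in concentration series.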

[17] = molecular target: guinea pig Sigma Receptor, Non-selective Binding, SIGMAR1 (gene 100135589) (UniProt Q60492); experiment: NVS_OR_gSIGMA_NonSelective: NovaScreen (NVS) Nuclear Receptor Binding Assay for guinea pig Sigma Receptor, Non-selective Binding (AID 2283367)
In short: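 Radioligand displacement on guinea pig brain membranes, read by filter-based scintillation counting 1 h after dosing. Loss of signal versus DMSO; initial duplicate single-point screen at 25 uM, actives followed in concentration series.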

[18] = molecular target: human Adenosine Transporter (Adot), SLC29A1 (gene 2030) (UniProt Q99808); experiment: NVS_TR_hAdoT: NovaScreen (NVS) Transporter Assay for human Adenosine Transporter (Adot) (AID 2283368)
In short: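 U937-derived membranes, cell-free radioligand binding, filter scintillation 1 h after dosing. 25 uM duplicate screen; hits (e.g. 30% inhibition) run in concentration-response up to 50 uM; loss of signal versus DMSO.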

[19] = molecular target: Retinoic acid receptor alpha (Homo sapiens) (UniProt P10276); experiment: NVS_NR_hRARa_Agonist: NovaScreen (NVS) Nuclear Receptor Binding Assay for human Retinoic Acid Alpha Receptor Agonism (RAR) (AID 2283361)
In short: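 Cell-free TR-FRET binding readout with extracted receptor protein, read 2 hours after dosing; gain-of-signal fitted relative to DMSO. Screened in duplicate at 25 uM, actives then run in concentration-response.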

## Nc1c(Cl)cc([N+](=O)[O-])cc1Cl
[1]
  outcome: inactive
[2]
  outcome: inactive
[3]
  outcome: inactive
[4]
  outcome: inactive
[5]
  outcome: inactive
[6]
  outcome: inactive
[7]
  outcome: inactive
[8]
  outcome: inactive
[9]
  AC50: 25 µM (active)
[10]
  AC50: 3.3 µM (active)

## Cc1nn(-c2cc(NS(C)(=O)=O)c(Cl)cc2Cl)c(=O)n1C(F)F
[2]
  outcome: inactive

## C=C(C)[C@H]1Cc2c(ccc3c2O[C@@H]2COc4cc(OC)c(OC)cc4[C@@H]2C3=O)O1
[2]
  AC50: 0.973 µM (active)
[11]
  outcome: inactive
[12]
  outcome: inactive
[13]
  outcome: inactive
[6]
  outcome: inactive
[7]
  outcome: inactive
[9]
  outcome: inactive

## CC(C1CC1)C(O)(Cn1cncn1)c1ccc(Cl)cc1 (configuration not stated)
[4]
  AC50: 29.6 µM (active)
[5]
  outcome: inactive
[11]
  outcome: inactive
[12]
  outcome: inactive
[14]
  outcome: inactive
[9]
  AC50: 0.175 µM (active)

## CCOP(=O)(NC(C)C)Oc1ccc(SC)c(C)c1 (configuration not stated)
[2]
  outcome: inactive
[4]
  outcome: inactive
[5]
  outcome: inactive
[7]
  outcome: inactive

## CCOP(=S)(OCC)Oc1ccc([N+](=O)[O-])cc1
[15]
  outcome: inactive
[11]
  AC50: 14.6 µM (active)
[12]
  outcome: inactive
[7]
  outcome: inactive
[8]
  AC50: 7.25 µM (active)
[10]
  AC50: 8.93 µM (active)

## CN(C)C(=O)Nc1cccc(C(F)(F)F)c1
[4]
  outcome: inactive

## CCCOc1nn(C(=O)NS(=O)(=O)c2ccccc2C(=O)OC)c(=O)n1C
[2]
  outcome: inactive

## CN(C)NC(=O)CCC(=O)O
[4]
  AC50: 50 µM (active)

## Nc1nc(N)nc(NC2CC2)n1
[4]
  outcome: inactive

## Cc1cc(C2CC2)nc(Nc2ccccc2)n1
[1]
  outcome: inactive
[3]
  AC50: 40 µM (active)
[4]
  AC50: 50 µM (active)
[5]
  outcome: inactive
[16]
  AC50: 5.69 µM (active)

## CCCCSP(=O)(SCCCC)SCCCC
[4]
  outcome: inactive

## COc1cccc(C(=O)NN(C(=O)c2cc(C)cc(C)c2)C(C)(C)C)c1C
[4]
  outcome: inactive
[5]
  outcome: inactive

## CCC(=O)Nc1ccc(Cl)c(Cl)c1
[2]
  outcome: inactive
[17]
  AC50: 9.51 µM (active)
[16]
  AC50: 4.96 µM (active)
[9]
  AC50: 6.22 µM (active)

## CC1=NNC(=O)N(/N=C/c2cccnc2)C1
[4]
  outcome: inactive
[5]
  outcome: inactive

## COc1ccc(C(=CC(=O)N2CCOCC2)c2ccc(Cl)cc2)cc1OC
[2]
  outcome: inactive
[4]
  outcome: inactive
[5]
  outcome: inactive
[18]
  AC50: 9.48 µM (active)
[8]
  outcome: inactive
[10]
  outcome: inactive

## CCOC(=O)COc1cc(-c2nn(C)c(OC(F)F)c2Cl)c(F)cc1Cl
[2]
  outcome: inactive
[19]
  outcome: inactive

## N#CSCSC#N
[2]
  AC50: 18.2 µM (active)
[4]
  outcome: inactive
[5]
  outcome: inactive

## CNC(=O)ON=C(SC)C(=O)N(C)C
[1]
  outcome: inactive
[2]
  outcome: inactive
[3]
  outcome: inactive
[4]
  outcome: inactive
[5]
  outcome: inactive
[11]
  outcome: inactive
[12]
  outcome: inactive
[13]
  outcome: inactive

## CC(C)=CC1C(C(=O)OCN2C(=O)C3=C(CCCC3)C2=O)C1(C)C (configuration not stated)
[2]
  AC50: 77.5 µM (active)
[18]
  AC50: 25 µM (active)
[6]
  outcome: inactive
[8]
  outcome: inactive
[9]
  outcome: inactive
[10]
  outcome: inactive

## CSC1=N[C@@](C)(c2ccccc2)C(=O)N1Nc1ccccc1
[4]
  outcome: inactive

## COP(=O)(OC)OC(Br)C(Cl)(Cl)Br (configuration not stated)
[2]
  outcome: inactive
[3]
  outcome: inactive

## O=c1ccc(=O)[nH][nH]1
[2]
  outcome: inactive

## CCCCOC(=O)c1ccccc1C(=O)O
[2]
  outcome: inactive
[4]
  outcome: inactive
[5]
  outcome: inactive
[13]
  outcome: inactive
[6]
  outcome: inactive
[7]
  outcome: inactive
[9]
  AC50: 8.41 µM (active)

## CC(Oc1cccc(Cl)c1)C(=O)O (configuration not stated)
[4]
  outcome: inactive

## Cc1ccn2nc(S(=O)(=O)Nc3c(F)cccc3F)nc2n1
[4]
  outcome: inactive

## CSc1nc(NC(C)C)nc(NC(C)C)n1
[1]
  outcome: inactive
[3]
  outcome: inactive
[4]
  outcome: inactive

## CCCCOC(=O)[C@@H](C)Oc1ccc(Oc2ccc(C#N)cc2F)cc1
[1]
  outcome: inactive
[3]
  outcome: inactive
[4]
  outcome: inactive
[9]
  outcome: inactive

## CCNc1nc(Cl)nc(NC(C)(C)C#N)n1
[4]
  outcome: inactive

## CC(COc1ccc(Oc2ccccc2)cc1)Oc1ccccn1 (configuration not stated)
[2]
  outcome: inactive
[4]
  outcome: inactive
[11]
  outcome: inactive
[13]
  outcome: inactive
[7]
  outcome: inactive
[9]
  outcome: inactive

## CCc1cccc(CC)c1N(COC)C(=O)CCl
[2]
  outcome: inactive
[3]
  outcome: inactive
[7]
  AC50: 21.2 µM (active)
